Outcome and AC50 data for five compounds are collected here from PubChem BioAssay (EPA / NIEHS).

The source made the active and inactive calls. The calls were made as follows: active = hit-call score of the fitted dose curve at least 0.9, where 1 is the maximum; inactive = score below 0.9.

What all share (conditions): mRNA level, 48 h; actives raise or lower the signal
Read-out in experiment [1]: Heat shock 70 kDa protein 1 (HSPA1A), gene 3303
Nature of the experiment: LTEA_HepaRG_HSPA1A: Life Technologies and Expression Analysis (LTEA) Assay for Heat shock 70 kDa protein 1 (HSPA1A) using HepaRG (AID 2283502). The essentials:
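HSPA1A induction in human HepaRG liver cells is measured after 48 h of chemical treatment (100 uM maximum, 0.5% DMSO vehicle). Expression comes from qRT-PCR normalized to endogenous controls.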

Read-out in experiment [2]: Hypoxia-inducible factor 1-alpha (Homo sapiens) (UniProt Q16665)
Description: LTEA_HepaRG_HIF1A: Life Technologies and Expression Analysis (LTEA) Assay for Hypoxia-inducible factor 1 (HIF1A) Trancription factor using HepaRG (AID 2283503). The essentials: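 HepaRG, 48 h exposure, 8-pt half-log series from 100 uM, 0.5% DMSO vehicle, duplicates. Readout: HIF1A transcript by qRT-PCR (Fluidigm array), housekeeping-normalised. Bidirectional curve fit vs DMSO baseline.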

Read-out in experiment [3]: 3-Hydroxy-3-Methylglutaryl-CoA Synthase 2 (HMGCS2), HMGCS2 (gene 3158)
Description: LTEA_HepaRG_HMGCS2: Life Technologies and Expression Analysis (LTEA) Assay for 3-Hydroxy-3-Methylglutaryl-CoA Synthase 2 (HMGCS2) using HepaRG (AID 2283504). The essentials: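 HepaRG, plated 48 h then switched to serum-free induction media; cmpd 8-pt, max 100 uM, 1/2-log, 0.5% DMSO, n=2, 48 h. HMGCS2 mRNA by Fluidigm TaqMan qRT-PCR, ACTB/GAPDH/POLR2A norm; bidirectional fit vs DMSO.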

Read-out in another experiment: HGF (gene 3082)
Description: LTEA_HepaRG_HGF: Life Technologies and Expression Analysis (LTEA) Assay for Hepatocyte Growth Facto (HGF) using HepaRG (AID 2283505). The essentials: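 Read-out is HGF transcript level by qRT-PCR, normalized to three housekeeping genes, fitted bidirectionally against 0.5% DMSO vehicle. Human HepaRG cells received test chemicals for 48 h at up to 100 uM.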

Read-out in experiment [4]: Insulin Like Growth Factor 1 (IGF1), IGF1 (gene 3479)
Description: LTEA_HepaRG_IGF1: Life Technologies and Expression Analysis (LTEA) Assay for Insulin Like Growth Factor 1 (IGF1) using HepaRG (AID 2283506). The essentials: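 Using human HepaRG liver cells, IGF1 transcript induction or suppression is measured 48 h after dosing across eight concentrations capped at 100 uM. Values derive from bidirectional concentration-response fitting with DMSO as baseline.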

Read-out in experiment [5]: Intercellular Adhesion Molecule 1 (ICAM1), ICAM1 (gene 3383)
Nature of the experiment: LTEA_HepaRG_ICAM1: Life Technologies and Expression Analysis (LTEA) Assay for Intercellular Adhesion Molecule 1 (ICAM1) using HepaRG (AID 2283507). The essentials:
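Readout is qRT-PCR mRNA level, normalized to three housekeeping genes and fitted bidirectionally against 0.5% DMSO vehicle. Human HepaRG cultures received compound for 48 h, top concentration 100 uM with half-log dilutions.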

Read-out in experiment [6]: Insulin-like growth factor-binding protein 1 (IGFBP1), IGFBP1 (gene 3484)
Nature of the experiment: LTEA_HepaRG_IGFBP1: Life Technologies and Expression Analysis (LTEA) Assay for Insulin-like growth factor-binding protein 1 (IGFBP1) using HepaRG (AID 2283508). The essentials:
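Thawed HepaRG cells are plated for 48 h, switched to serum-free induction medium, then dosed in duplicate for another 48 h (100 uM top, half-log steps). Lysates in RLT go to qRT-PCR, and gain or loss of signal is fitted relative to vehicle.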

Read-out in experiment [7]: Interleukin 6 (IL6), IL6 (gene 3569)
Nature of the experiment: LTEA_HepaRG_IL6: Life Technologies and Expression Analysis (LTEA) Assay for Interleukin 6 (IL6) using HepaRG (AID 2283509). The essentials: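 HepaRG, ~100,000 cells/well, 48 h pre-culture; serum-free induction medium; cmpd 8-pt half-log from 100 uM, 0.5% DMSO, duplicate, 48 h. Lysis in RLT, TaqMan qRT-PCR; gain or loss vs DMSO.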

Read-out in experiment [8]: Interleukin 6 Receptor (IL6R), IL6R (gene 3570)
Nature of the experiment: LTEA_HepaRG_IL6R: Life Technologies and Expression Analysis (LTEA) Assay for Interleukin 6 Receptor (IL6R) using HepaRG (AID 2283510). The essentials:
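Concentration-response in human liver HepaRG cells: eight concentrations from 100 uM downward by half-logs, 48 h exposure, 0.5% DMSO vehicle. IL6R mRNA change measured by qRT-PCR and fitted in both directions relative to vehicle.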

Read-out in experiment [9]: Potassium channel subfamily K member 1 (KCNK1), KCNK1 (gene 3775)
Nature of the experiment: LTEA_HepaRG_KCNK1: Life Technologies and Expression Analysis (LTEA) Assay for Potassium channel subfamily K member 1 (KCNK1) using HepaRG (AID 2283511). The essentials: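 Gain or loss of KCNK1 mRNA is the read-out, quantified by qRT-PCR against three housekeeping genes after 48 h chemical treatment of human HepaRG liver cells. Concentrations ran from 100 uM downward in half-log steps, vehicle 0.5% DMSO.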

Read-out in experiment [10]: Keratin 19 (KRT19), KRT19 (gene 3880)
Description: LTEA_HepaRG_KRT19: Life Technologies and Expression Analysis (LTEA) Assay for Keratin 19 (KRT19) using HepaRG (AID 2283512). The essentials: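 KRT19 transcript levels, measured by Fluidigm qRT-PCR against three housekeeping genes, are fitted for gain or loss of signal relative to DMSO. Human HepaRG cells receive test chemicals (top 100 uM, half-log steps, 0.5% DMSO) for 48 hours.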

Read-out in experiment [11]: Lipase C (LIPC), LIPC (gene 3990)
Description: LTEA_HepaRG_LIPC: Life Technologies and Expression Analysis (LTEA) Assay for Lipase C (LIPC) using HepaRG (AID 2283514). The essentials:
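Read-out is LIPC transcript level by TaqMan qRT-PCR, normalized to three housekeeping genes, after 48 h chemical treatment of human HepaRG liver cells. Curves span eight concentrations topping at 100 uM; activity in either direction scored relative to 0.5% DMSO.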

Read-out in experiment [12]: Lipoprotein lipase (LPL), LPL (gene 4023)
Description: LTEA_HepaRG_LPL: Life Technologies and Expression Analysis (LTEA) Assay for Lipoprotein lipase (LPL) using HepaRG (AID 2283515). The essentials: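 Read-out is LPL transcript level by qRT-PCR, normalized to three housekeeping genes and fitted bidirectionally against the DMSO control. Human HepaRG cells received chemicals for 48 h at up to 100 uM.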

Read-out in experiment [13]: MicroRNA 122 (MIR122), gene 406906
Description: LTEA_HepaRG_MIR122: Life Technologies and Expression Analysis (LTEA) Assay for MicroRNA 122 (MIR122) using HepaRG (AID 2283516). Also: the transcript read is the microRNA miR-122. The essentials:
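HepaRG, 48 h exposure, 8-pt half-log from 100 uM, 0.5% DMSO; TaqMan qRT-PCR; bidirectional fit vs DMSO.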

Read-out in experiment [14]: matrix metalloproteinase-10 (MMP10), MMP10 (gene 4319)
Nature of the experiment: LTEA_HepaRG_MMP10: Life Technologies and Expression Analysis (LTEA) Assay for matrix metalloproteinase-10 (MMP10) using HepaRG (AID 2283517). The essentials: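 Gain or loss of MMP10 mRNA is fitted relative to the 0.5% DMSO vehicle. The human hepatic line HepaRG receives a 48-hour serum-free exposure, in duplicate, with a maximum concentration of 100 uM.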

Read-out in the next experiment: MYC, MYC (gene 4609)
Description: LTEA_HepaRG_MYC: Life Technologies and Expression Analysis (LTEA) Assay for MYC using HepaRG (AID 2283518). The essentials:
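HepaRG, ~100,000 cells/well, collagen I; 48 h plating; serum-free induction medium; 48 h dosing, duplicate, 100 uM top, half-log, 0.5% DMSO; total RNA → qRT-PCR MYC; gain/loss fit vs DMSO.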

Read-out in experiment [15]: matrix metalloproteinase-3 (MMP3), MMP3 (gene 4314)
Description: LTEA_HepaRG_MMP3: Life Technologies and Expression Analysis (LTEA) Assay for matrix metalloproteinase-3 (MMP3) using HepaRG (AID 2283519). The essentials:
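HepaRG, human; 48 h dosing, 8 conc. (max 100 uM, half-log), duplicate, 0.5% DMSO. Readout: MMP3 transcript by Fluidigm TaqMan qRT-PCR, ACTB/GAPDH/POLR2A-normalised. Gain or loss fitted vs DMSO.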

Read-out in experiment [16]: Paternally Expressed 10 (PEG10), PEG10 (gene 23089)
Description: LTEA_HepaRG_PEG10: Life Technologies and Expression Analysis (LTEA) Assay for Paternally Expressed 10 (PEG10) using HepaRG (AID 2283520).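 As to AC50: PEG10 transcript by qRT-PCR normalised to ACTB GAPDH and POLR2A.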 The essentials:
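Chemicals tested on HepaRG cells for 48 h, highest concentration 100 uM. PEG10 expression assessed by qRT-PCR relative to DMSO control.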

Read-out in experiment [17]: Nuclear factor NF-kappa-B p105 subunit (Homo sapiens) (UniProt P19838)
Nature of the experiment: LTEA_HepaRG_NFKB1: Life Technologies and Expression Analysis (LTEA) Assay for Nuclear Factor Kappa B Subunit 1 (NFKB1) using HepaRG (AID 2283521). The essentials: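 Differentiated human HepaRG cells were exposed for 48 h in serum-free induction medium to eight concentrations (top 100 uM, half-log steps, 0.5% DMSO), in duplicate. NFKB1 mRNA was measured by TaqMan qRT-PCR, normalized to ACTB/GAPDH/POLR2A, and fitted bidirectionally against DMSO.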

Read-out in experiment [18]: JUN Transcription Factor, JUN (gene 3725)
Nature of the experiment: LTEA_HepaRG_JUN: Life Technologies and Expression Analysis (LTEA) Assay for JUN Transcription Factor using HepaRG (AID 2283513). The essentials:
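Human HepaRG liver cells receive test chemicals in 0.5% DMSO for 48 h across an eight-point range topping at 100 uM. Expression changes in JUN are scored in both directions against the DMSO vehicle.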

One may read the AC50 as the concentration at which the activity in the assay is half-maximal.

Sequence of Nuclear factor NF-kappa-B p105 subunit (Homo sapiens) (P19838 whole entry, looked up): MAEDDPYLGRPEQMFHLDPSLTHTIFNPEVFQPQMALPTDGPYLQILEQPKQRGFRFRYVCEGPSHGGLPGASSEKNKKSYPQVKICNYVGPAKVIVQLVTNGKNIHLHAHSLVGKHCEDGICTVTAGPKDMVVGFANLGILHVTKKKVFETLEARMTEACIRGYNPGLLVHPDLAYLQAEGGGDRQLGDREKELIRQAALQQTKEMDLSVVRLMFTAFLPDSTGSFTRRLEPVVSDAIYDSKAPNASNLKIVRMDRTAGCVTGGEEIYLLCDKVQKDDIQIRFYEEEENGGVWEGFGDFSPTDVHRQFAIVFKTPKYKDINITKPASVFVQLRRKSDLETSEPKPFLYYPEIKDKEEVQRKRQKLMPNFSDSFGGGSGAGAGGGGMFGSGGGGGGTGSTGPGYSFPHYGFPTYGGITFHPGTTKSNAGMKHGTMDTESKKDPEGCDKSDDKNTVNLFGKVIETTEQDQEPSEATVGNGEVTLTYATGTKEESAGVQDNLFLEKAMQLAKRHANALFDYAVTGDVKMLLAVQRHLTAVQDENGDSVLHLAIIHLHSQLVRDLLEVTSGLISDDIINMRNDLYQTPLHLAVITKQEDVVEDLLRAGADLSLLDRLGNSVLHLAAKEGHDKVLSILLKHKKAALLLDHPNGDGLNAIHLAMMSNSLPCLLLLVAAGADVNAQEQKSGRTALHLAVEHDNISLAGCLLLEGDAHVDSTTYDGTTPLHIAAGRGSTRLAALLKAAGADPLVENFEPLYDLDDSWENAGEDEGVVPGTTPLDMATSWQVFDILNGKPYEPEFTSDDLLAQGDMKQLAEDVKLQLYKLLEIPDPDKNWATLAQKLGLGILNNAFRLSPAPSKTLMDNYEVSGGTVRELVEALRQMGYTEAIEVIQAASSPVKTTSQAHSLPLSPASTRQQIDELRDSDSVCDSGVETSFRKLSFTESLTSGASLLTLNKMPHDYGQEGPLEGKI
Sequence of Hypoxia-inducible factor 1-alpha (Homo sapiens) (Q16665 whole entry, looked up): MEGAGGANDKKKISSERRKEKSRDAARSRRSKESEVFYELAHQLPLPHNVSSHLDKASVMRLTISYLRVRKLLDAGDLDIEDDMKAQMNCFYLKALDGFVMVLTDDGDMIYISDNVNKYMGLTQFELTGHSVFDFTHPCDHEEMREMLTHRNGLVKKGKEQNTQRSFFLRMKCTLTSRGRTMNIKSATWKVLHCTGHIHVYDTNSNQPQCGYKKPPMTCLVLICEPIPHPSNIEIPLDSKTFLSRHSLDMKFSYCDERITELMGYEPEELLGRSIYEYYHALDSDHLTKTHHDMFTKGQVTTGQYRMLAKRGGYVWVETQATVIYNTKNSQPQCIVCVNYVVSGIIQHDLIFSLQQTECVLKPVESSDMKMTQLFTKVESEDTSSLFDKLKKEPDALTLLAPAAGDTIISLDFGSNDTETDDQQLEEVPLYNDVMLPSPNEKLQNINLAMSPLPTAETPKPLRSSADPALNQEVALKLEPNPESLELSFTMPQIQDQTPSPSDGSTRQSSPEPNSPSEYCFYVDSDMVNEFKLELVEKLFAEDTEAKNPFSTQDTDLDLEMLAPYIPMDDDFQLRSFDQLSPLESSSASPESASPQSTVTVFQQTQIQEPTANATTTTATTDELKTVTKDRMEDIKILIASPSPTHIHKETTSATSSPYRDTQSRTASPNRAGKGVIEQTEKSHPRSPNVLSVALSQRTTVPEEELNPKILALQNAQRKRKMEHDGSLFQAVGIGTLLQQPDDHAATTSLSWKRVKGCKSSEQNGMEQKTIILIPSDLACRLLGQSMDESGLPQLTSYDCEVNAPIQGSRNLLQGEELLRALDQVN

Consider `CN(C)NC(=O)CCC(=O)O`, for which the compound was classed as inactive (in [1]; in [2]; in experiment [3]; with HGF (gene 3082); in experiment [4]; in [5]). In addition, the outcome in [6], in experiment [7], in experiment [8], in [9], in experiment [10] and in [11] was inactive. The outcome is “inactive” in [12]; “inactive” in experiment [13]; “inactive” in experiment [14]; “inactive” with MYC, MYC (gene 4609); “inactive” in [15]; “inactive” in [16]. The call in [17] was inactive.
For `CCOP(=O)(OCC)Oc1cc(C)nc(C(C)C)n1`, the compound was classed as inactive (in experiment [1]; in experiment [2]; in experiment [3]; in the experiment with HGF (gene 3082); in experiment [4]; in [5]). In addition, the compound was classed as inactive in experiment [6], in [7], in [8], in experiment [9], in experiment [10] and in experiment [18]. The call in [11], in experiment [12], in experiment [13], in experiment [14], in experiment [15] and in experiment [16] was inactive.
For the compound `CC(=NC#N)N(C)Cc1ccc(Cl)nc1`, the compound was classed as inactive (in experiment [1]; in experiment [2]; in experiment [3]; with HGF (gene 3082); in experiment [4]; in experiment [5]). Besides, the compound was classed as inactive in experiment [7], in [8], in experiment [9], in [10], in experiment [18] and in experiment [11]. Further, the outcome in experiment [12] was “inactive”; in experiment [13], “inactive”; in [14] it was “inactive”; with MYC, MYC (gene 4609) it was “inactive”; in experiment [15] it was “inactive”; in experiment [16], “inactive”. In addition, the outcome in experiment [17] was inactive.
Take `CCOP(=S)(OCC)Oc1cc(C)nc(C(C)C)n1`: the compound was classed as inactive (in experiment [1]; in experiment [2]; in experiment [3]; in the experiment with HGF (gene 3082); in [5]; in experiment [7]). In addition, the compound was classed as inactive in experiment [8], in experiment [9], in [10], in experiment [18], in [11] and in experiment [12]. Besides, the outcome was “inactive” in experiment [13]; “inactive” in experiment [14]; “inactive” with MYC, MYC (gene 4609); “inactive” in [15]; “inactive” in experiment [17]. For the same compound, the half-maximal activity concentration (AC50) in experiment [4] is 27.3 µM (active); in experiment [6], 19 µM (active); in experiment [16], 50 µM (active).
With `CCNc1nc(Cl)nc(NC(C)(C)C#N)n1`, the compound was called inactive (in experiment [1]; in experiment [2]; in experiment [3]; with HGF (gene 3082); in experiment [4]; in experiment [5]). In addition, the outcome in experiment [6], in experiment [7], in [8], in [9], in experiment [11] and in [12] was inactive. Besides, the result in [13], in [14] and in [15] was inactive. For the same compound, the half-maximal activity concentration (AC50) in experiment [16] was 26.5 µM (active).
